EBV LMP1 NFkB: EBV LMP1-driven NF-kappaB luciferase reporter inhibitors, primary screen, cell-based, luminescence, single point; LMP1-induced NF-kappaB luciferase reporter cells; inhibition, % at 12.5 µM; hit rate 0.69% among 350,000; AID 504558, 2011; in the data active = inhibition above about 41%; inconclusive = no clear call, values can overlap the other calls
TRPM1 prom inh: inhibitors of MITF-dependent TRPM1 promoter reporter, primary screen, cell-based, SK-MEL-5, single point, luciferase | AID 488899, 2010 | SK-MEL-5 TRPM1 promoter luciferase, 24 h | hit rate 0.83% among 330,000 | inhibition, % at 12.5 µM;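 active = mean inhibition across replicates of 60% or more, whatever share of single replicates reaches that level; inconclusive = some that reach 60%, reason not given; inactive = mean inhibition across replicates below 60%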
PAX8 inh HTS: inhibitors of PAX8-driven TPO luciferase reporter, primary screen, RMG-I cells, single concentration; hit rate 1.2% among 360,000; AID 652154, 2013; SteadyGlo, 24 h; inhibition, % at 12.6 µM;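 active = mean replicate inhibition at least 60% with every replicate also reaching 60%; inconclusive = only one of the two criteria is met; inactive = mean below 60% and not all replicates reaching 60%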;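 note: luciferase light reporting Pax8 driven TPO promoter activity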
EWS-Fli block: EWS/Fli-driven NR0B1 reporter inhibitors, primary screen, A673 cells, NR0B1 luciferase, luminescence, MLPCN library; viability-normalised; inhibition, % at 12.6 µM; hit rate 0.67% among 350,000;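 active = mean inhibition of at least 50% after viability correction, with every replicate also passing that limit; inconclusive = mean reaches 50% but only one of two replicates passes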;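 note: firefly luciferase signal divided by Alamar Blue viability fluorescence both relative to DMSO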
LGR2 antag: inhibitors of bursicon-induced LGR2 CRE-luciferase signal, primary screen, cell-based, HEK293, CRE-luciferase reporter, bursicon stimulation; Drosophila bursicon receptor LGR2 (rickets); AID 720647, 2013; bursicon-stimulated, 4 h; hit rate 0.35% among 380,000; inhibition, % at 9.99 µM;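 active = drop in luminescence signal, shown as inhibition above about 50% in the replicate tests, limit read from the data, passing the limit was not always enough; inconclusive = probably only some replicates passing the limit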;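 note: agonist challenge used bursicon conditioned medium at about half maximal strength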
Shn3 3UTR inh: reduction of Shn3 3'UTR firefly luciferase signal, primary screen, Schnurri-3 inhibitor project, cell-based, Clone20 osteoblasts, set 2; Clone20 osteoblast Shn3 3'UTR firefly luciferase, 24 h; inhibition, % at 12.5 µM; hit rate 0.52% among 360,000;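 active = mean inhibition of at least 75% with every replicate also reaching 75%; inconclusive = mean inhibition at least 75% but some replicate below; inactive = mean inhibition below 75%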
A number is an active result; . = inactive; ? = inconclusive; / = no result shown; ! = not active in a repeat. In the library only some 2.2% were active in any assay of this set; here they are far more common.

SMILES | EBV LMP1 NFkB | TRPM1 prom inh | PAX8 inh HTS | EWS-Fli block | LGR2 antag | Shn3 3UTR inh
CC(C)NC(=O)N(C)C[C@@H]1Oc2cc(C#C[C@H](C)O)ccc2S(=O)(=O)N([C@@H](C)CO)C[C@@H]1C | / | / | . | . | . | /
O=C(Nc1cc2ccccc2oc1=O)c1ccccc1 | 55 | 63 | . | 74 | 89 | .
COc1ccc(CNC(=O)C[C@@H]2C=C[C@@H](NC(=O)Nc3ccc4c(c3)OCO4)[C@H](CO)O2)cc1 | / | / | . | . | . | /
COc1cccc(S(=O)(=O)Nc2ccc3c(c2)[C@@H]2C[C@H](CC(=O)NCc4ccc(Cl)cc4)O[C@H](CO)[C@@H]2O3)c1 | / | / | . | . | . | /
Cc1cc(-c2cc(C)c(N)cc2C)c(C)cc1N | . | . | . | . | . | .
CCC(=O)N1C[C@@H](O)COC[C@H]2O[C@@H](CC(=O)NCc3cc(F)cc(F)c3)CC[C@@H]21 | / | / | . | . | . | /
Cc1cccc(C)c1Nc1nc2ccccc2o1 | 64 | . | . | . | / | .
CNc1c2cccc(C)c2nc2c(C(=O)NCCN(C)C)cccc12 | 91 | 100 | . | 58 | . | 97
O=C(Nc1cccc(Cl)c1)Nc1cc(S(=O)(=O)N2CCCCC2)ccc1Cl | . | 80 | 75 | . | . | .
O=C(NCC1CC1)[C@H]1N[C@H]2c3ccc(C4=CCCCC4)c(=O)n3C[C@H]2[C@@H]1CO | / | / | / | . | . | /
O=C(CC(c1ccc(F)cc1)c1ccco1)N1CCOCC1 (configuration not stated) | 61 | . | / | / | . | .
Oc1ccccc1-c1cc(C(F)(F)C(F)F)nc(-c2ccccc2)n1 | . | . | / | / | . | .
O=c1c(C=NCc2cccnc2)c(C(F)(F)F)[nH]n1-c1nc2ccccc2s1 | . | . | . | . | 58 | .
CCC(=O)Nc1ccc2c(c1)OC[C@H](C)N(C(=O)C1CC1)C[C@@H](C)[C@@H](OC)CN(C)C2=O | / | / | / | . | . | /
O=C(c1ccco1)N1CCN(S(=O)(=O)/C=C/c2ccccc2)CC1 | 49 | . | . | . | . | .
C[C@@H]1CN([C@@H](C)CO)C(=O)c2c(c3ccccc3n2C)-c2ccccc2CO[C@H]1CN(C)S(=O)(=O)c1ccccc1F | / | / | 84 | . | . | /
Cc1ccccc1Nc1c(-c2ccccn2)nc2ccccn12 | . | . | . | 52 | . | .
C[C@H]1CN([C@@H](C)CO)C(=O)c2cccc(NC(=O)c3nc4ccccc4s3)c2O[C@H]1CN(C)Cc1ccc(C(=O)Nc2ccccc2N)cc1 | / | / | / | . | . | /
O=C(C[C@@H]1CC[C@H]2[C@@H](COC[C@H](O)CN2CCC(F)(F)F)O1)NCc1ccc(Oc2ccccc2)cc1 | / | / | . | . | . | /
O=C(OCc1ccccc1)N(CCCCN(CCCNCc1ccccc1)C(=O)OCc1ccccc1)CCCNCc1ccccc1 | . | 97 | 98 | ? | . | 99
Cc1cccc(C)c1NS(=O)(=O)c1ccc(-c2cnc(C3CC3)o2)cc1 | . | 74 | 92 | / | . | .
CN(C)CCNc1ccc(CO)c2sc3ccc(O)cc3c(=O)c12 | 49 | 85 | 96 | . | / | .
O=C(Nc1ccc(C(F)(F)F)cc1)N1C[C@@H]2N[C@H](C1)C2c1ccc(-c2cccc(F)c2)cc1 (some centres not stated) | / | / | 88 | . | . | /
CC(C)C[C@H](N)c1nnc(S(=O)(=O)Cc2ccc(F)cc2)o1 | . | . | / | / | / | 90
C[C@@H]1CN([C@H](C)CO)C(=O)Cc2cc(NC(=O)C3CC3)ccc2O[C@H]1CN(C)C(=O)Nc1cccc2ccccc12 | / | / | . | . | . | /
SMILES | EBV LMP1 NFkB | TRPM1 prom inh | PAX8 inh HTS | EWS-Fli block | LGR2 antag | Shn3 3UTR inh
O=C(Nc1ccc(Cl)c(Cl)c1)c1ccc(Cl)c(Cl)c1 | . | . | . | . | . | .
O=C(Nc1cccc(F)c1)N1CCCCN2[C@H](CO)[C@@H](c3ccc(C#Cc4ccccc4)cc3)[C@H]2C1 | / | / | 116 | . | . | /
O=c1cc(-c2ccco2)oc2c1ccc1ccccc12 | . | . | . | / | / | .
C[C@H](CO)N1C[C@H](C)[C@H](CN(C)C(=O)Cc2ccccc2)OCc2ccccc2-c2c(n(C)c3ccccc23)C1=O | / | / | . | . | . | /
CNc1nc(NCc2ccccc2)c2sccc2n1 | / | / | . | . | . | .
COCC(=O)N1C[C@H](C)[C@@H](OC)CN(C)C(=O)c2ccc(NC(=O)c3ccc(OC)cc3)cc2OC[C@H]1C | / | / | . | . | . | /

Screening data from PubChem.
